BL2 CD40 inh: CD40 pathway inhibition in BL2 cells. inhibition, % at 10 µM. BL2 NF-kB luciferase reporter, CD40L-induced, 4 h. 83,000 compounds, 0.94% hits;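 active = mean inhibition of at least 50% with a set share of replicates also reaching that level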;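 also: 0% = neutral control wells and 100% = IKK inhibitor VII at 50 µM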
The depositor's hits bear a star; [ ] = another dose, or the depositor's remark. The entries come from a sample that favours hits as a whole.

SMILES	BL2 CD40 inh
CN1C(=O)c2cc(NC(=O)c3cccc(F)c3)ccc2OC[C@@H]2O[C@H](CC(=O)NCC3CC3)CC[C@H]21	-3.4
Cc1ccc(C(=O)C(C)OC(=O)Cn2cnc3c2c(=O)n(C)c(=O)n3C)cc1 (stereo not given)	5.7
Cc1ccc(-n2cnnn2)c2cccnc12	2.1
C[C@H]1CN([C@@H](C)CO)C(=O)c2ccccc2-c2ccccc2CO[C@H]1CN(C)S(=O)(=O)c1ccccc1	-6.4
N#C[C@@H]1[C@@H](c2ccc(-c3cccc(F)c3)cc2)[C@@H](CO)N1C(=O)c1cccnc1	-10.2[25 µM]
CCN(CC)c1ccc2nc3ccc(N)cc3[n+](-c3ccccc3)c2c1	88.2*
CC(=O)Nc1cccc2c1O[C@H](CN(C)S(C)(=O)=O)[C@@H](C)CN(C)C2=O	8.3
CC(/C=C1\SC(=O)N(CCCC(=O)O)C1=O)=C\c1ccccc1	47.5*
C[C@H]1CCCCO[C@H](CN(C)S(=O)(=O)c2ccc(F)cc2)[C@@H](C)CN([C@@H](C)CO)C(=O)c2cc(NC(=O)Nc3ccc(F)cc3)ccc2O1	3.0
COc1ccc(NC(=O)N2CCC3(CC2)CN(C(=O)c2cccnc2)[C@H](CO)c2[nH]c4cc(OC)ccc4c23)cc1	-14.9[25 µM]
CCCNC(=O)c1cc2c(c(-c3cccc(-c4cc5ccccc5o4)c3)n1)[C@H](CCO)N(C(=O)NC(C)C)C2	55.8*[25 µM]
O=C(O)CCN1C(=O)/C(=C\c2ccncc2)SC1=S	5.9
CC(=O)C1CCC2C3CCC4CC(OC(=O)CCC(=O)O)CCC4(C)C3C(=O)CC12C (stereo not given)	10.9
COc1ccc(C(CNC(=O)c2cc(S(=O)(=O)N3CCCC3)ccc2Cl)N2CCCC2)cc1 (stereo not given)	-11.2
O=C(Nc1ccccc1)[C@@H]1[C@@H](CO)[C@@H]2Cn3c(cccc3=O)[C@H]1N2Cc1ccncc1	2.5[25 µM]
C[C@@H]1CN([C@H](C)CO)C(=O)CCCn2cc(nn2)CO[C@@H]1CN(C)S(=O)(=O)c1ccccc1	-3.4
CCCN1[C@@H]2c3cccc(=O)n3C[C@H]1[C@H](CO)[C@H]2C(=O)N[C@@H](C)c1ccccc1	-4.5[25 µM]
Cc1onc(-c2ccccc2)c1C(=O)OCC(=O)Nc1ccccc1	-11.8
Cn1ncc2c(N3CCOCC3)ncnc21	6.9
Cc1cc(N)c(C)c([N+](=O)[O-])c1C	7.3
O=C(C[C@@H]1C[C@H]2c3cc(NC(=O)Nc4ccccc4F)ccc3O[C@H]2[C@H](CO)O1)NCCc1ccccc1	6.7[25 µM]
CCOC(=O)Cc1csc(SCC(=O)N(CC(C)C)c2c(N)n(Cc3ccccc3)c(=O)[nH]c2=O)n1	-10.0
N#C[C@H]1[C@H](c2ccc(-c3cccc(F)c3)cc2)[C@H](CO)N1C(=O)NC1CCCC1	52.0*[25 µM]
O=C(Nn1cnnc1)c1cc2c(s1)CCCC2	-1.0
CCCNC(=O)[C@@H]1[C@@H](CO)[C@@H]2Cn3c(ccc(C4=CCCCC4)c3=O)[C@@H]2N1Cc1ccccc1F	-2.4[25 µM]
SMILES	BL2 CD40 inh
COc1c(C(=O)Nc2ccc(Cc3ccncc3)cc2)ccc2ccccc12	-24.7
COc1cccc(C#Cc2ccc([C@H]3[C@H](C#N)N(C(=O)C4CCCC4)[C@H]3CO)cc2)c1	-35.2
Cc1cc(C)c2c(N)c(C(=O)NN)sc2n1	-13.8
O=C1C=CC(=O)c2c(O)c(N3CCN(CCOCCO)CC3)c(Br)c(O)c21	85.4*
N#C[C@H]1[C@H](c2ccc(C#CC3CC3)cc2)[C@H](CO)N1S(=O)(=O)c1ccccc1	-0.8
Cc1ccnc(Sc2ccc([N+](=O)[O-])cn2)n1	-15.3
O=C(O)C1CCCCN1S(=O)(=O)c1ccc2ccccc2c1 (stereo not given)	4.0
CC(=O)Nc1ccc(Br)c(Cl)c1	3.0
CC=Cc1ccc2n(c1=O)C[C@H]1[C@H](CO)[C@@H](C(=O)NCc3ccccc3F)N[C@@H]21 (mixture of isomers)	-10.9[25 µM]
Cc1ccc(/C=C/c2nc3ccccc3s2)s1	74.7*
CC1CCC(NC(=O)c2ccc(COc3ccccc3)o2)CC1 (stereo not given)	-0.8
CCSc1ccc(-c2cc(NC=O)c3ncc(-c4cccc(C(=O)N(C)C)c4)n3c2)cc1	51.3*
CCOc1ccc(C(=O)NNC(=O)C2CC(=O)N(c3ccc(C)cc3)C2)cc1 (stereo not given)	-3.9
CO/N=C(\Cn1ncc(N2CCOCC2)c(Br)c1=O)c1ccc(Cl)cc1	25.2
COc1cccc(C#Cc2ccc([C@@H]3[C@@H](CO)N(C(=O)C4CCOCC4)[C@H]3C#N)cc2)c1	55.2*
N#C[C@H]1[C@@H](c2ccc(-c3cccc(F)c3)cc2)[C@H](CO)N1C(=O)NC1CCCC1	-3.2[25 µM]
C[C@H](CO)N1C[C@H](C)[C@@H](CN(C)Cc2ccc(Oc3ccccc3)cc2)Oc2c(NC(=O)CCC(F)(F)F)cccc2C1=O	70.4*[25 µM]
COc1ccc(-c2ccc3c(c2)[C@H]2[C@H](CCN2C(=O)c2cccc(F)c2)[C@@H](CO)N3)cc1	-8.2[25 µM]
COc1ccc(C(=O)C(C)OC(=O)CNC(=O)c2ccco2)cc1 (stereo not given)	7.9

Screening results (PubChem)
